Screening results: PubChem, National Center for Advancing Translational Sciences (NCATS)
An excerpt weighted towards active compounds, which were near 12% of everything screened.
G9a block – blocks human histone lysine methyltransferase G9a | G9a H3K9 monomethylation, AlphaScreen, 2 h | 350,000 compounds, 8.8% hits | Q96KQ7 | AID 504332 | Potency, µM (doses to about 102 µM), inactives show top-dose activity, negative = inhibition, usual class: inhibitors; further: on the % scale 0 is the no-effect control and ±100 the full control effect; nearly all actives have a fitted effect of over 75% in size
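Readings reflect AlphaScreen signal from monomethyl-H3K9 antibody detection. HMT at 20 nM; substrate b-H3K9 500 nM; cofactor SAM 20 uM; 2 h RT reaction; compounds tested as titrations in qHTS with 15 min preincubation.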
HP1b chromo inh – inhibitors of HP1-beta chromodomain binding to methylated histone tails; AlphaScreen HP1-beta / biotin-H3K9me3 peptide binding; Potency, µM (highest dose often 114 µM), for inactives: at the top dose activity change, negative = inhibition, most hits filed as inhibitors; 390,000 compounds, 0.56% hits; AID 540317; further: nearly all actives have a fitted effect of over 70% in size
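AlphaScreen: HP1-beta (50 nM) preformed 30 min with biotin-H3(1-18)K9me3 peptide (50 nM) in PBS pH 7.4, 0.01% Tween-20. Compound added for 30 min at RT, then streptavidin donor/nickel chelate acceptor beads (10 ug/mL) for 30 min.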
PLK1 PBD inh – blocks phosphopeptide binding to human PLK1 polo-box domain; Potency, µM, inactives show max response, negative = inhibition, most hits filed as inhibitors; 360,000 compounds, 2.8% hits; AID 720504; Plk1 PBD binding of FITC phosphopeptide, fluorescence polarization; further: series mostly up to about 57 µM; on the % scale 0 is the no-effect control and ±100 the full control effect; nearly all actives have a fitted effect of over 65% in size
Sfp PPTase inh – blocks B. subtilis Sfp PPTase activity; Biochemical Sfp PPTase activity, qHTS; Potency, µM, for the others: largest response in the series, negative = inhibition, hits mostly inhibitors; 310,000 compounds, 3.5% hits; AID 1490;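 further: the enzyme is Sfp with the accession as filed and its product quenches rhodamine fluorescence; 0% = enzyme reaction without inhibitor and -100% = no enzyme wells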
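Compounds were incubated with enzyme (final 15 nM) for 15 min at room temperature before substrate addition started the reaction. Fluorescence at 525 nm excitation, 598 nm emission was recorded immediately and after 30 minutes.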
BAZ2B inh – inhibitors of human BAZ2B bromodomain; Q9UIF8; Potency, µM (highest dose often 114 µM), for inactives: at the top dose activity change, negative = inhibition, hits mostly inhibitors; AlphaScreen BAZ2B-H3K14Ac peptide displacement; AID 504333; 360,000 compounds, 4.4% hits; further: on the % scale 0 is the no-effect control and ±100 the full control effect; nearly all actives have a fitted effect of over 60% in size
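BAZ2B 50 nM plus b-H3(5-23)K14Ac 50 nM, PBS pH 7.4/0.01% Tween-20, 30 min RT; compound added (max 110 uM), 30 min RT; streptavidin donor/Ni-chelate acceptor beads 10 ug/mL final, 20 min dark; AlphaScreen read.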
JMJD2A Tudor inh – inhibitors of human JMJD2A Tudor domain; 390,000 compounds, 4.4% hits; AID 504339; Potency, µM (doses to about 114 µM), for the others: at the highest dose activity change, negative = inhibition, usual class: inhibitors; O75164; AlphaScreen JMJD2A-Tudor / H3K4me3 peptide binding; further: on the % scale 0 is the no-effect control and ±100 the full control effect; nearly all actives have a fitted effect of over 50% in size
Active calls of the source: *; ? = inconclusive; · = not tested or not shown; [ ] = remark or other dose. The call rests on the fitted dose curve; in most records, active means well fitted curve in the direction sought with a large enough effect; inconclusive means small, poorly fitted or top-dose-only effect, or another doubt; inactive means no such curve, though single readings can be large; an effect the other way counts as inactive or inconclusive. Potency means the concentration at half of the fitted maximal effect.

SMILES	G9a block	HP1b chromo inh	PLK1 PBD inh	Sfp PPTase inh	BAZ2B inh	JMJD2A Tudor inh
Cc1[nH]c2ccccc2c1NC(=O)CN1CCN(c2cccc(C(F)(F)F)c2)CC1	?	-26.2%	-2.7%	-9.2%	50.1µM*	?
CCOc1ccc(C2C(C#N)=C(N)SC(N)=C2C#N)c(OCC)c1	14.1µM*	-21.0%	-19.3%	15.8µM*	-37.8%	?
COc1ccc(CC(=O)Nc2ccc(OC(C)=O)cc2C(=O)O)cc1	-19.7%	27.1%	-7.9%	6.5%	-17.3%	-17.5%
C#CCn1c(=NC(=O)CN2C(=O)CCC2=O)sc2cccc(OC)c21	2.3%	37.7%	0.1%	25.1%	0.4%	2.6%
CC(C)(C)c1ccc(CC(=O)N2CCC2(C)C(=O)NS(=O)(=O)c2cccs2)cc1 (centres undefined)	·	·	-2.7%	·	·	·
CC[n+]1c(/C=C/c2ccc(OC)c(OC)c2)ccc2ccccc21	·	13.4%	-3.6%	-11.6%	?	?
CCOc1ccccc1NC(=O)c1c(NC(=O)COc2ccccc2)sc2c1CCCCC2	2.4%[59 µM]	48.1%	·	·	1.7%	-5.9%
COc1ccc(C2Nc3ccccc3C(=O)N2Cc2ccncc2)cc1COc1ccc(NC(C)=O)cc1 (centres undefined)	·	·	·	·	·	79.4µM*
Cc1cccc(C(=O)Nc2cccc(C(=O)N/N=C/c3cccc(C)n3)c2)c1	6.6%	3.8%	-10.5%	8.9%	8.6%	-21.8%
Cc1ccccc1NP1(=O)OCCCN1Cc1ccccc1Cl (centres undefined)	·	35.8%	-5.1%	·	·	-19.4%
Cc1[nH]n(-c2ccccc2)c(=O)c1N=Nc1c(O)cc(S(=O)(=O)N(C)C)c2ccccc12	3.55µM*	17.8µM*	29.9µM*	·	7.94µM*	20µM*
COc1ccc(NS(=O)(=O)c2ccc(OCC(=O)N3CCOCC3)cc2)cc1	2.4%[59 µM]	15.1%	-6.4%	6.8%	4.7%	3.9%
COC(=O)c1c(-c2ccccc2)csc1NC(=O)C1CC=CCC1C(=O)O (centres undefined)	44.7µM*	?	-2.0%	-6.3%	?	50.1µM*
O=C(Nc1cccc(-c2nnc(-c3ccco3)o2)c1)c1ccccc1	7.6%	19.5%	0.1%	21.4%	-4.2%	-7.7%
CN(C)c1ccc(CN(CC2CCCO2)C(=O)COc2ccc(Cl)cc2)cc1 (centres undefined)	14.1µM*	?	·	·	31.6µM*	44.7µM*
O=C(CSCc1cccc(Br)c1)N=Nc1c(O)[nH]c2ccccc12	20.7%[0.0925 µM]	0.6%	-10.0%	-8.8%	50.1µM*	-17.6%[57.1 µM]
Cc1ccc(C(C)(O)CS(=O)(=O)Cc2ccccc2)cc1 (centres undefined)	56.2µM*	65.5%	-12.2%	1.4%	-25.4%	-5.3%
COc1cc2cc(CNc3ccc(C)cc3)c(=O)n(CC(=O)Nc3ccc(C(C)C)cc3)c2cc1OC	?	51.9%	·	·	-6.3%	-15.9%
COc1ccc(OCCCN(C)Cc2ccccc2)cc1	12.6µM*	?	-4.3%	-13.7%	?	25.1µM*
NC(=O)CC[C@@H]1NC(=O)[C@H](CO)NC(=O)c2cc([N+](=O)[O-])cc(I)c2OCC[C@@H](C(N)=O)NC1=O	44.7µM*	16.8%	-3.7%	17.4%	-5.4%	-29.1%
COC(=O)/C(=C\C=C\c1ccccc1)NC(=O)c1ccccc1	-15.5%	-3.3%	13.4µM*	-6.4%	-4.1%	25.1µM*
CCN(CC)S(=O)(=O)c1ccc2oc(C(=O)NCc3ccccc3OC)c(C)c2c1	-27.7%[59 µM]	37.6%	·	·	1.4%	-3.1%
O=c1c(-c2ccccc2)[n+]([O-])c2ccccc2n1O	?	-4.8%	-6.3%	39.8µM*	?	?
N#Cc1c(N)n[nH]c1-c1cc2c([nH]1)CCCC2	?	-20.0%	6.1%	0.7%	?	?
CC(NCCc1ccc(S(N)(=O)=O)cc1)C(=O)NCCc1ccc(F)cc1 (centres undefined)	8.1%	?	2.9%	-24.5%	50.1µM*	25.1µM*
SMILES	G9a block	HP1b chromo inh	PLK1 PBD inh	Sfp PPTase inh	BAZ2B inh	JMJD2A Tudor inh
Cc1cc(NC(=O)CCC(=O)N(CC(=O)NCC2CCCO2)c2cccc(C)c2C)no1 (centres undefined)	12.4%	7.2%	-5.4%	5.3%	2.0%	-8.7%
COC(=O)c1ccc(NCc2cc(O)ccc2O)cc1O	·	56.2µM*	-6.2%	·	·	8.91µM*
Cc1ccc(CNc2ncnc3nc[nH]c23)cc1	·	33.0%	·	·	·	-10.6%
O=C(/C=C/c1ccc([N+](=O)[O-])cc1)N1CCN(Cc2ccccc2)CC1	-2.5%	23.3%	-2.6%	10.6%	2.3%	-9.0%
COc1cccc(OCc2cc(C3Nc4ccccc4C(=O)N3Cc3ccco3)ccc2OC)c1 (centres undefined)	?	11.9%	-4.9%	14.1µM*	-25.3%	-30.4%
Cc1[nH]n(-c2ccccc2)c(=O)c1-c1ccccc1	18.4%[59 µM]	-11.2%	-5.5%	10.5%	·	-26.4%
CCSc1ccccc1C(=O)N1CCN(Cc2ccc3c(c2)OCO3)CC1	7.94µM*	5.1%	-21.6%	?	4.6%	-28.5%
O=C(O)c1ccc(C(=O)C(=O)c2ccccc2)cc1	79.4µM*	16.0%	-1.8%	22.4%	-13.3%	-1.4%
O=C(NNC(=S)Nc1ccc(F)c(Cl)c1)c1ccccc1Br	-39.4%[12.7 µM]	-0.8%	?	56.2µM*	-0.3%	-35.5%
O=C(Nc1nccs1)c1cc([N+](=O)[O-])ccc1Cl	·	23.9%	-9.0%	5.9%	-24.7%	-13.6%
O=C1C2CCCN2C(c2ccccc2)N1c1nccs1 (centres undefined)	?	18.9%	-5.1%	50.1µM*	?	?
Oc1ccc(/C=N/n2c(C3CCCCC3)n[nH]c2=S)c(O)c1	1.58µM*	-10.3%	?	0.178µM*	-33.2%	14.1µM*
NC(=O)c1ccc(NC(=O)CSC2=Nc3ccccc3C3CC=NN23)cc1 (centres undefined)	12.6µM*	30.2%	-24.9%	5.9%	6.0%	-8.2%
CCn1c(-c2csc(-c3ccc(Cl)cc3)n2)n[nH]c1=S	?	49.5%	-9.2%	8.7%	6.2%	-3.2%
CCOC(=O)C1=NNC(C(=O)c2ccccc2)C1c1ccc(C)cc1 (centres undefined)	-3.0%	20.0%	0.9%	9.8%	-21.1%	-20.3%
CC(=O)NC1C(=O)N(CCN2CCOCC2)c2ccc(Br)cc21 (centres undefined)	3.16µM*	?	-12.1%	?	10µM*	8.91µM*
C/C(CCC1CC(C)OC1=O)=N/Nc1nc(-c2ccccc2)cs1 (centres undefined)	8.91µM*	-33.2%	29.9µM*	50.1µM*	?	?
CC(C)C1C(=O)N(S(C)(=O)=O)[C@H]2CCN(C(=O)/C=C/CN3CCCCC3)[C@@H]12 (some centres undefined)	·	·	·	-1.9%	·	·
Cc1ccc(C(=O)Nc2cccc(-c3nc4ccccc4o3)c2)c(Cl)c1	-4.1%[59 µM]	60.5%	·	·	5.8%	6.9%
COC(=O)c1ccc(NC(=O)CN(CCc2ccccc2)S(=O)(=O)c2ccc(OC)cc2)cc1	-3.8%[59 µM]	25.5%	·	·	-5.8%	-17.3%
